Sampled rows, rich in hits. Any-hit rate of the full collection: about 19%.
IL1B secr inh: blocks inflammasome-driven IL-1 beta release; THP-1 LPS/ATP IL-1B secretion, AlphaLISA, 16 h; active compounds read low; activity change, % at 57.5 µM; hit rate 4.7% among 360,000; AID 743279; in the data active means activity change below about -50%; inconclusive means mostly about -30% to -49%
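Secreted IL-1B measured by AlphaLISA bead assay after 16 h compound exposure of THP-1 cells; compounds (final up to 57.5 uM) added 1 h before LPS (250 ng/mL) and ATP (1.25 mM) stimulation; lower signal means less secretion.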
DT40 TDP1 no CPT: qHTS for Inhibitors of human tyrosyl-DNA phosphodiesterase 1 (TDP1): qHTS in cells in absence of CPT | DT40 Tdp1-/- hTDP1 cells, no CPT, ATP luminescence, 48 h | Potency, µM (series often up to 46.2 µM), for inactives: at the top dose activity change, negative = growth inhibition, usual class: inhibitors | hit rate 15% among 420,000 | AID 686978, 2013; further: potency means the concentration at half of the fitted maximal effect; nearly all actives have a fitted effect of over 55% in size
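Compound effects on proliferation are scored in DT40 Tdp1-/-;hTDP1 cells in the absence of CPT. ATP levels (CellTiter-Glo luminescence) are recorded after a ≥48 hr, 37 °C incubation.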
TDP1 cell CPT: DT40-hTDP1 cell growth loss with CPT | chicken DT40 Tdp1-/-;hTDP1 cells + 20 nM CPT, ATP luminescence, 48 h | Potency, µM (titrated, usually from 46.2 µM), for the others: top-dose activity change, negative = growth inhibition, hits mostly inhibitors | hit rate 12% among 420,000 | AID 686979; further: potency means the concentration at half of the fitted maximal effect; nearly all actives have a fitted effect of over 55% in size
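Chicken DT40 Tdp1-/- cells complemented with human TDP1, 400 cells/well, exposed to compounds plus 20 nM camptothecin for at least 48 h at 37 C; viability read as ATP content by CellTiter-Glo luminescence.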
HT1080 IDH1KD tx: kills HT-1080 cells with IDH1 knockdown | HT-1080 IDH1 knockdown viability, ATP luminescence, 48 h | Potency, µM (series often up to 46.1 µM), without a hit: at the top dose activity, negative = toxicity, actives largely listed as cytotoxic | hit rate 2% among 360,000 | AID 686971;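 further: potency means the concentration at half of the fitted maximal effect; 0% = DMSO wells and -100% = cell-free medium wells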
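Viability of IDH1-knockdown HT-1080 fibrosarcoma cells was assessed by CellTiter-Glo after 48 h at 37 °C with titrated compound; concentration-effect curves were classified by fit quality and response size.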
HT1080-NT tox: kills 2HG-producing HT-1080-NT fibrosarcoma cells; Potency, µM (series often up to 46.1 µM), for the others: at the highest dose activity, negative = less viability, most hits filed as cytotoxic; HT-1080-NT fibrosarcoma viability, CellTiter-Glo ATP luminescence, 48 h; hit rate 1.6% among 360,000;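 further: NT is the 2HG producing partner of a matched IDH1 knockdown line; potency means the concentration at half of the fitted maximal effect; 0% = DMSO-treated cells and -100% = media-only wells without cells; nearly all actives have a fitted effect of over 55% in size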
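Luminescent CellTiter-Glo readout after 48 hours of compound exposure at 37 degrees C defined viability of HT-1080-NT cells. Activity was normalized to DMSO wells and cell-free media wells; concentration-response curves were fitted and assigned curve classes.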
* marks the source's active call; other numbers are inactive results; ? = inconclusive; · = no result given; [ ] = remark or other dose. Unless noted, the call rests on the fitted dose curve; in most records, active means well fitted curve in the direction sought with a large enough effect; inconclusive means small, poorly fitted or top-dose-only effect, or another doubt; inactive means no such curve, though single readings can be large; an effect the other way counts as inactive or inconclusive. Unless noted, on the % scale 0 is the no-effect control and ±100 the full control effect.

SMILES	IL1B secr inh	DT40 TDP1 no CPT	TDP1 cell CPT	HT1080 IDH1KD tx	HT1080-NT tox
Cc1nc(NC(=O)COC(=O)C2CC2C)c(Cl)cc1Cl (stereo not drawn)	6	1%	-1%	11%	12%
CCn1c(=O)c2sccc2n2c(CCC(=O)Nc3ccc(OC)c(Cl)c3)nnc12	·	-13%	-15%	·	·
CCOC(=O)c1cc(/C(C)=N/OC(=O)c2ccc(C(C)(C)C)cc2)on1	16	16µM*	?	8%	2%
CCc1cccc2c(C(=O)CSc3nncn3C)c[nH]c12	20	4%	-4%	9%	1%
C=CCNc1nc(NCc2cccc(OC)c2)c2sc(-c3ccccc3)cc2n1	-108*	4.1µM*	5.8µM*	?	?
COc1ccccc1C1NC(=O)NC(C)=C1C(=O)OCc1ccccc1 (stereo not drawn)	-16	?	-19%	-10%	-10%
COc1ccc(-c2nc3cccc(C)n3c2NCC2CCCO2)cc1O (stereo not drawn)	?	?	?	-8%	-3%
CCn1cc2nc(SCc3cc(C)ccc3C)n(CCc3ccccc3)c(=O)c2n1	·	18µM*	21µM*	·	·
COc1ccc(Br)cc1CN(C)CC(=O)Nc1c(Cl)cccc1Cl	?	23µM*	?	-20%	-17%
O=C(CNC(=O)c1ccco1)NCC(=O)OCc1cccc(Cl)c1	-7	-17%	-3%	-1%	7%
COc1ccc(-c2nc(Cn3c(SCc4ccc(C)cc4)nc4cccnc43)c(C)o2)cc1OC	·	?	5.2µM*	·	·
Cc1c(N=C2NC(=O)/C(=C/c3ccc(O)cc3)S2)c(=O)n(-c2ccccc2)n1C	-18	?	-18%	-1%	-3%
CCNC(=O)Cc1ccc(S(=O)(=O)N2CCOCC2)s1	15	8%	9%	5%	1%
CC(=O)N(C)c1ccc(NC(=S)Nc2ccccc2)cc1	-5	-24%	-14%	12%	-1%
COCCCn1c(=O)c2ccccc2n(Cc2ccccc2C)c1=O	-13	?	?	-3%	-12%
O=C(Nc1cccnc1)c1ccc(S(=O)(=O)c2ccc(Cl)cc2)cc1	-66*	23µM*	?	-8%	-24%
CCC1CCc2c(sc(NC(=O)c3cnccn3)c2C(N)=O)C1 (stereo not drawn)	-17	?	-27%	17%	1%
O=C(NNc1c2ccccc2nc2ccccc12)c1cccc(O)c1	-80*	12µM*	?	0%	-10%
O=C(c1ccc(O)c(Br)c1)c1cc(Br)ccc1O	25	?	?	?	5.8µM*
COc1ccc(C2(C(=O)NC3CCCCC3)CCOCC2)cc1OC	-9	-17%	-3%	2%	-3%
CCOc1cccc(C2C=C(c3ccc4c(c3)OCO4)NC(c3ccc(Cl)cc3)N2)c1O (stereo not drawn)	·	13µM*	10µM*	·	·
CC(C)CCNC(=O)c1onc(CSc2ccccc2)c1C(=O)NCCC(C)C	-2	?	23µM*	-9%	-2%
COc1ccc(CCNC(=O)c2cc(CC(C)C)on2)cc1OC	11	16µM*	?	-1%	6%
Cc1cc(-c2ccc(N3CCOCC3)cc2)nc2ccccc12	-13	23µM*	21µM*	6%	4%
CCOC(=O)c1ccc(NC(=O)Cn2nc(SC)c(S(=O)(=O)c3ccc(Cl)cc3)c2N)cc1	·	21µM*	?	·	·
SMILES	IL1B secr inh	DT40 TDP1 no CPT	TDP1 cell CPT	HT1080 IDH1KD tx	HT1080-NT tox
Nc1cc(=O)[nH]c(N2CCN(c3ccccc3)CC2)n1	14	?	?	16%	-9%
O=C(CCn1c(=O)c2cccn2c2ccc(F)cc21)NCc1cccc(F)c1	-14	?	?	5%	27%
Cn1c(-c2ccc([N+](=O)[O-])cc2)nc2ccccc21	-18	-20%	12%	18%	19%
Cc1nnn(C23CC4CC(CC(CC(=O)Nc5ccc(C)c(Cl)c5)(C4)C2)C3)n1	-5	?	?	-13%	-4%
COCCN(C)C(=O)c1cnn(-c2ncc3c(n2)-c2ccccc2CCC3)c1C1CC1	·	-11%	-6%	·	·
Cc1ccc(C)c(N2CCN(C(=O)Cn3c(=O)c4cccn4c4ccc(F)cc43)CC2)c1	·	-21%	-10%	·	·
Cc1ccccc1-c1nnc(SCC(=O)N2CCCCC2)o1	·	?	-29%	·	·
Cc1ccc(S(=O)(=O)NCC(NCc2ccc(F)cc2)c2ccccc2)cc1 (stereo not drawn)	2	?	?	3%	0%
COc1ccc(CCNC(=O)CCn2c(SCC(=O)N3CCCC3)nc3ccccc3c2=O)cc1OC	10	?	?	-2%	1%
Cc1ccc(-c2[nH]ncc2CNCc2ccccc2)cc1	·	18µM*	11µM*	·	·
CC(=O)c1c(C)[nH]c(C(=O)Nc2cccnc2)c1C	28	-1%	-2%	15%	1%
O=C(/C=C/c1ccc(Cl)cc1)N1CCN(c2ccc([N+](=O)[O-])c(N3CCOCC3)c2)CC1	2	?	?	5%	9%
COc1ccc(CN(C)CC2CCCN(CCc3ccc(Cl)cc3)C2)cc1OC (stereo not drawn)	-86*	?	?	16µM*	29µM*
Cc1nn2c(N3CCN(C)CC3)cc(C(C)(C)C)nc2c1-c1ccccc1	-87*	?	?	16µM*	21µM*
CCCCCCCCNS(=O)(=O)CCNCc1ccccc1OC	-62*	21µM*	?	-2%	-2%
COc1cccc(N2CCN(CC(=O)N3CCN(S(=O)(=O)c4ccc(Cl)cc4)CC3)CC2)c1	5	18µM*	?	-8%	-12%
CC1Cc2ccccc2N1CC(=O)NC(=O)NC(C)(C)C (stereo not drawn)	65	7%	5%	-11%	-19%
COc1cc(C(=O)N2CCCC(C)(C(=O)NS(=O)(=O)C3CC3)C2)cc(OC)c1OC (stereo not drawn)	-16	0.92µM*	1.6µM*	12%	19%
O=C(CCC(=O)N1CCSc2ccccc21)NCc1cccc(Cl)c1	9	?	?	3%	-1%
Nc1nc2ccccc2cc1C(=O)NCc1cccs1	48	7.3µM*	9.2µM*	-26%	-11%
OC(c1cccc(Cl)c1)c1ncc(-c2ccc(Oc3ccccc3)cc2)[nH]1 (stereo not drawn)	-52*	?	?	?	?
COc1ccc(N(C(=O)c2ccncc2)S(=O)(=O)c2ccc(Cl)cc2)cc1	5	-22%	-7%	-7%	0%
